Screening data as filed in PubChem BioAssay.
Compounds with a hit are over-represented: about 4.2% of the library has one in this group of screens.
ssDAF12 agonist: activates DAF-12 receptor from parasite S. stercoralis. HEK293 ssDAF-12/GRIP1 lit1-tk-luc reporter, luminescence; % of 3 µM dafachronic acid response. 1% of 370,000 active. activation, % at 6.8 µM;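 active = activation above the mean over all tested compounds plus 3 SD, cut at about 0.9% in these data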;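 note: 0% = DMSO-only wells and 100% = 3 µM delta7-dafachronic acid wells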
hcDAF-12 act: activators of H. contortus DAF-12 nuclear receptor; 1.4% of 370,000 active; activation, % at 6.8 µM; HEK293 hcDAF-12 lit1-tk-luc reporter, luminescence; 0% DMSO, 100% Δ7-dafachronic acid;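 active = activation above the mean of all tested compounds plus 3 SD, cut at about 5.5% in these data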;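 note: 100% = response to 3 µM Δ7-dafachronic acid high control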
hgDAF-12 ag: agonists of H. glycines DAF-12 nuclear receptor | HEK293 GAL4-hgDAF12 UAS-luciferase reporter, agonist luminescence; normalized to butyrate control | activation, % at 6.8 µM | 1.8% of 370,000 active | AID 687014;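 active = activation above a cutoff set at the mean of all screened compounds plus 3 SD, cut at about 10% in these data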;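 note: 0% = DMSO wells and 100% = sodium butyrate wells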
SMARCA2 act: activators of SMARCA2 function. MG213 cells, MMTV-luciferase reporter, dexamethasone, overnight. activation, % at 9.1 µM. 1% of 370,000 active. AID 652017; in the data active = activation above about 7.8%;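 note: 0% = vehicle wells and 100% = reference activator wells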
DAX1 StAR inh: DAX1 (NR0B1) inhibition, primary screen; HEK293T StAR-luciferase reporter, SF-1/DAX-1 repression relief; inhibition, % at 6.8 µM; 1.1% of 370,000 active; AID 652010;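 active = inhibition above the mean over all tested compounds plus 3 SD, cut at about 3.6% in these data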;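 note: 0% = DAX-1 cells with DMSO and 100% = cells lacking DAX-1 with DMSO; higher inhibition means more luminescence from relief of DAX-1 repression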
* hit, by the source's call.

C[C@H]1[C@@H](N(C)C)CC[C@@]23CCCN2C(=O)CCC[C@@H]13 was read as ssDAF12 agonist -1, hcDAF-12 act 5 and hgDAF-12 ag -3.
Screening COC(=O)C1=C(C)N(Cc2cccc(C(F)(F)F)c2)C(=NCc2ccc(C(F)(F)F)cc2)NC1c1cccc(C(F)(F)F)c1 (stereo not drawn) returned ssDAF12 agonist -1, hcDAF-12 act 0, hgDAF-12 ag 0, SMARCA2 act -4 and DAX1 StAR inh 0.
CN1C(=O)[C@@]2(C3=C(CCCC3=O)OC3=C2C(=O)OC2(CCCCC2)C3)c2ccccc21 was read as ssDAF12 agonist -1, hcDAF-12 act -1, hgDAF-12 ag -1, SMARCA2 act -1 and DAX1 StAR inh 1.
Screening COc1ccc(NC(=O)c2c(C)nn(-c3ccccc3)c2Cl)cc1 returned ssDAF12 agonist -1, hcDAF-12 act 1, hgDAF-12 ag 2, SMARCA2 act 7 and DAX1 StAR inh 0.
`Cc1ccc(CNC(=O)O[C@H]2CC[C@@]34CCCN3C(=O)CCC[C@H]4[C@H]2C)o1` gave ssDAF12 agonist -1, hcDAF-12 act -2 and hgDAF-12 ag -2.
CCn1ncc(C(=O)Nc2ccc(F)cc2)c1C was read as ssDAF12 agonist 1.7*, hcDAF-12 act 5, hgDAF-12 ag 8, SMARCA2 act 3 and DAX1 StAR inh 1.
Cc1c(C(=O)N(Cc2ccco2)Cc2cccs2)oc2ccccc12 was read as ssDAF12 agonist 1.1*, hcDAF-12 act 0, hgDAF-12 ag 2, SMARCA2 act 3 and DAX1 StAR inh 1.
Screening COC(=O)[C@@]12CCCCC3=C1N(CCC3)C(=O)[C@H]2CC(=O)NCc1ccccc1 returned ssDAF12 agonist 0, hcDAF-12 act -3, hgDAF-12 ag 1, SMARCA2 act 1 and DAX1 StAR inh -1.
`CCN(CC)S(=O)(=O)c1ccc(C)c(NC(=O)COC(=O)CN2C(=O)NC(C)(C)C2=O)c1` gave ssDAF12 agonist 0.9*, hcDAF-12 act 0, hgDAF-12 ag -2, SMARCA2 act -2 and DAX1 StAR inh 0.
For CCC(C)(C)C(=O)Nc1nnc(CCc2ccccc2)s1 the results were ssDAF12 agonist 1, hcDAF-12 act 5, hgDAF-12 ag 11*, SMARCA2 act 4 and DAX1 StAR inh 1.
Screening CCOC(=O)C1CCN(C(=O)c2cc3cc(Cl)ccc3[nH]2)CC1 returned ssDAF12 agonist -1, hcDAF-12 act 6.5*, hgDAF-12 ag 4, SMARCA2 act -1 and DAX1 StAR inh 0.
`CCOC(=O)[C@]12CCC=C1N(CCC1=CCCCC1)C(=O)[C@H](CC(=O)N1CCSCC1)C2` gave ssDAF12 agonist -1, hcDAF-12 act -1, hgDAF-12 ag -2, SMARCA2 act -3 and DAX1 StAR inh 4.1*.
For COc1ccccc1C1CC(=O)Oc2cc(O)ccc21 (stereo not drawn) the results were ssDAF12 agonist -2, hcDAF-12 act -1, hgDAF-12 ag 1, SMARCA2 act -3 and DAX1 StAR inh 4.0*.
For CCOC(=O)CSc1nc2sc3c(c2c(=O)n1-c1ccc(OC)cc1)CCN(C)C3 the results were ssDAF12 agonist -1, hcDAF-12 act 2, hgDAF-12 ag 1, SMARCA2 act -3 and DAX1 StAR inh 0.
O=C(COc1cccnc1[N+](=O)[O-])N1CCc2ccccc21 was read as ssDAF12 agonist 0, hcDAF-12 act 1, hgDAF-12 ag 1, SMARCA2 act 1 and DAX1 StAR inh 0.
Screening COCCOC(=O)c1[nH]c2c(c1C)C(=O)C(C(=O)OC)C(C)C2 (stereo not drawn) returned ssDAF12 agonist 0, hcDAF-12 act 3, hgDAF-12 ag 10*, SMARCA2 act 0 and DAX1 StAR inh 3.
Screening CCN(C(=O)[C@@H](C)[C@@H](O)c1ccc2ccccc2c1)c1ccccc1 returned ssDAF12 agonist -1, hcDAF-12 act -1, hgDAF-12 ag -1, SMARCA2 act -2 and DAX1 StAR inh -1.
For O=C(CN1C(=O)c2ccccc2S1(=O)=O)NC1CCCCCC1 the results were ssDAF12 agonist -1, hcDAF-12 act 1, hgDAF-12 ag 13*, SMARCA2 act 0 and DAX1 StAR inh 0.
Screening Cc1nn(Cc2ccccc2)c(Cl)c1/C=N/NC(=O)c1cccnc1 returned ssDAF12 agonist 15*, hcDAF-12 act 0, hgDAF-12 ag 0, SMARCA2 act 2 and DAX1 StAR inh 1.
Cc1ccc(CSc2nc3ncccc3[nH]2)cc1 was read as ssDAF12 agonist -1, hcDAF-12 act 3, hgDAF-12 ag 13*, SMARCA2 act 6 and DAX1 StAR inh 2.
For Cc1cnc(NC(=O)CC2CCCC2)s1 the results were ssDAF12 agonist -1, hcDAF-12 act 3, hgDAF-12 ag 11*, SMARCA2 act 2 and DAX1 StAR inh 3.
`COc1ccc2nc(NC(=O)CSCC(=O)Nc3cc(C)on3)sc2c1` gave ssDAF12 agonist 0, hcDAF-12 act 3, hgDAF-12 ag 8, SMARCA2 act 0 and DAX1 StAR inh 4.2*.
Screening CC(=O)N1CCN(C(=O)c2cc3c(s2)CCC(C)C3)CC1 (stereo not drawn) returned ssDAF12 agonist 1.0*, hcDAF-12 act 0, hgDAF-12 ag 6, SMARCA2 act 3 and DAX1 StAR inh 3.9*.
`COC(=O)[C@]12C[C@H](CC(=O)NCc3ccccc3)C(=O)N(Cc3ccco3)C1=C[C@H](C(C)C)O[C@@H]2C1CC1` gave ssDAF12 agonist -1, hcDAF-12 act -3, hgDAF-12 ag -5, SMARCA2 act -5 and DAX1 StAR inh -1.
For O=C(CSc1nnc(-c2ccco2)n1Cc1ccco1)c1ccc([N+](=O)[O-])cc1 the results were ssDAF12 agonist -1, hcDAF-12 act -1, hgDAF-12 ag -1, SMARCA2 act -4 and DAX1 StAR inh 0.
COc1cc(NC(=O)C2CCCN(S(=O)(=O)c3ccc(Br)s3)C2)cc(OC)c1 (stereo not drawn) was read as ssDAF12 agonist -1, hcDAF-12 act -3, hgDAF-12 ag -2, SMARCA2 act -4 and DAX1 StAR inh 0.
Screening O=C(Nc1ccc2ccccc2c1)c1ccc(Cl)cc1Cl returned ssDAF12 agonist 0, hcDAF-12 act 5, hgDAF-12 ag 11*, SMARCA2 act 1 and DAX1 StAR inh 2.
Screening Cc1ccc2nc3sc(C(=O)N4CCN(C)CC4)cc3cc2c1 returned ssDAF12 agonist -2, hcDAF-12 act 0 and hgDAF-12 ag 2.
COc1ccc(/[N+]([O-])=C/c2ccco2)cc1 was read as ssDAF12 agonist 0, hcDAF-12 act 2, hgDAF-12 ag 10*, SMARCA2 act 6 and DAX1 StAR inh 2.
COc1ccc(-c2cc(-c3nnc(SCC(=O)Nc4ccc(-c5nc6ccc(C)cc6s5)cc4)n3N)[nH]n2)cc1 was read as ssDAF12 agonist 0, hcDAF-12 act 3, hgDAF-12 ag 13*, SMARCA2 act 7 and DAX1 StAR inh 1.
`O=C(Nc1nccs1)c1ccc([N+](=O)[O-])cc1` gave ssDAF12 agonist 1.2*, hcDAF-12 act 5, hgDAF-12 ag 6, SMARCA2 act 2 and DAX1 StAR inh 0.
For CC(=O)Nc1ccc(NC(=O)c2nc(S(=O)(=O)Cc3cccc(C)c3)ncc2Cl)cc1 the results were ssDAF12 agonist -1, hcDAF-12 act -3, hgDAF-12 ag -5, SMARCA2 act -8 and DAX1 StAR inh 4.0*.
